High-throughput results from PubChem BioAssay.
GRIN3A LBD mod – modulators (binders) of human NR3A ligand-binding domain; NR3A LBD differential scanning fluorimetry, Tm shift; 0% = protein alone, 100% = glycine-bound protein; Tm shift relative to glycine control, % at 25 µM; hit rate 2.5% among 340,000;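 active = melting temperature shift of at least 10% of the positive control shift, at one fixed dose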
CRFBP-R2 agonist – CRF-BP/CRF-R2 complex agonism; HEK293 CRF-R2/CRF-BP, calcium dye fluorescence (FLIPR); percent of saturating CRF peptide response; activation, % at 13.2 µM; hit rate 0.46% among 350,000; AID 588473;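 active = activation of at least 50%, plus an integration ratio under a set limit after plate pattern correction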;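 note: plate controls were neutral control wells without compound for no effect and CRF at EC100 for full effect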
ANO1 activ – activates or potentiates the mouse TMEM16A chloride channel. Q8BHY3. B-score at 10 µM. hit rate 0.3% among 340,000. AID 623877. HEK293 TMEM16A/YFP-H148Q/I152L, iodide quench fluorescence; hits give low values;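 active = fluorescence-ratio B-score plate-corrected deviation score at least 3 library SD below zero, with starting fluorescence score within 5 deviations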;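 note: channel opened by trigger with iodide after compound preincubation; score built on the fluorescence ratio of max minus min over baseline; more negative score means more quench and so TMEM16A activation or potentiation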
CRFR2-BP antag – antagonists of CRF-binding protein/CRF-R2 receptor complex. hit rate 0.59% among 350,000. AID 588475. inhibition, % at 11.8 µM. HEK293 CRF-R2/CRF-BP, CRF-induced calcium fluorescence;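 active = inhibition of the ligand-induced calcium signal above about 50% at the single tested concentration, limit read from the data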
MPTP block – permeability transition pore inhibition. isolated mouse mitochondria, Ca2+ swelling absorbance, 30 min. inhibition, % at 10 µM. hit rate 1.4% among 360,000;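 active = inhibition of 50% or more, scaled per plate between neutral and stimulator controls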;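 note: 0% = DMSO wells given calcium and 100% = 1 mM EGTA wells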
TMEM16A inh – inhibitors of mouse TMEM16A calcium-activated chloride channel; Q8BHY3; HEK293 TMEM16A/YFP iodide influx fluorescence, ionomycin; normalized B-score (activity score, 25-100; higher = stronger inhibition) at 10 µM; hit rate 1.2% among 310,000;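 active = ratio plate-corrected score three or more library SD toward inhibition, starting fluorescence score within five deviations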;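 note: score derived from kinetic fluorescence span divided by baseline fluorescence per well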
TMEM16A reconf – TMEM16A (mouse) chloride channel inhibition, re-confirmation; shares compounds with TMEM16A inh; HEK293 TMEM16A/YFP-H148Q, iodide quench fluorescence; ionomycin added to raise cell calcium; inhibition, % at 10 µM; hit rate 39% among 2,300; AID 652189;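 active = mean duplicate percent inhibition, scaled so buffer wells are 0 and the reference blocker 100, over three buffer SD above buffer mean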
TMEM16A Ca cntr – counter-screen for TMEM16A inhibitors: effect on calcium mobilization | shares compounds with TMEM16A inh | TMEM16A/YFP HEK293, Fluo4 calcium mobilization | calcium response (% of ionomycin), % at 10 µM | hit rate 2% among 2,300;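 active = duplicate-averaged calcium signal over 20% of the ionomycin maximum, relative to buffer baseline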;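 note: each well's signal is peak minus trough fluorescence divided by its pre-addition baseline; 0% = buffer wells and 100% = ionomycin wells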
YFP-HEK293 quench – acts in parental YFP-HEK293 cells lacking TMEM16A, counter-screen | shares compounds with TMEM16A inh | iodide YFP quench, ionomycin | YFP ratio F(max-min)/F0 at 10 µM | 2,300 tested, under 10 active | AID 652233;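 active = yellow fluorescent protein signal ratio exceeding the buffer control mean by over 5 SD of those controls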;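 note: ratio is mean of duplicate wells from kinetic YFP trace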
ClC-1 rat inh – rat ClC-1 inhibition, TMEM16A specificity screen. 2,300 tested, under 10 active. CHO ClC-1-YFP, iodide influx fluorescence quench; iodide control reads 0, buffer control 100. shares compounds with TMEM16A inh. ratio percent, % at 10 µM;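 active = duplicate-mean ratio percent above the mean of iodide-only control wells, which defines zero, plus 5 of their SD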;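 note: higher percent means stronger block of ClC-1 iodide influx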
Target sequence (P35524 whole entry, looked up): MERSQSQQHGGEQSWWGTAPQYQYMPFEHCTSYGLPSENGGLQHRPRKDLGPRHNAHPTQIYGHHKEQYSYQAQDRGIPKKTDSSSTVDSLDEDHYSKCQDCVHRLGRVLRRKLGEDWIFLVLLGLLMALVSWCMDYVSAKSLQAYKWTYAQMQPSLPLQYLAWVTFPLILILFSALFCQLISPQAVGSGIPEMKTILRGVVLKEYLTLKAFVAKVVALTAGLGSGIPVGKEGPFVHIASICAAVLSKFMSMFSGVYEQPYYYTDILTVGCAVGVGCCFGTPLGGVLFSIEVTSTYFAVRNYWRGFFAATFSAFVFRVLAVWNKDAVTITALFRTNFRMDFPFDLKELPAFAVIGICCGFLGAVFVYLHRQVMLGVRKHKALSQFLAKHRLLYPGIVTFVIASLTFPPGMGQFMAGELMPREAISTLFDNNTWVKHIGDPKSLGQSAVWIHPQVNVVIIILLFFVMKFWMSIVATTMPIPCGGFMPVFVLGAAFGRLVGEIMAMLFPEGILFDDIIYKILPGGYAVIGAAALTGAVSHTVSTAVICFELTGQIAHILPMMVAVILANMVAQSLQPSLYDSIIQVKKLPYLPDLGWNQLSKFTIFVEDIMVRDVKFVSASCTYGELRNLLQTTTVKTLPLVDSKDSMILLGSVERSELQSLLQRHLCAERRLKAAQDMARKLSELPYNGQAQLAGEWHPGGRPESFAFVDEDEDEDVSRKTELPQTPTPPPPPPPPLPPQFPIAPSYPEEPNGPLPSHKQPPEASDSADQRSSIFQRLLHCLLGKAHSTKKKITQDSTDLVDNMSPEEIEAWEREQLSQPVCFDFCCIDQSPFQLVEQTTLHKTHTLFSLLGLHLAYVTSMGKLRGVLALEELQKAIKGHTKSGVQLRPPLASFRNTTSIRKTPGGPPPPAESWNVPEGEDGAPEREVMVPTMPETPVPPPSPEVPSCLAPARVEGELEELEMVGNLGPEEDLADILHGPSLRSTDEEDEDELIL
Active calls of the source: *; i = inactive; / = not tested or not shown. Hits are enriched below; roughly 5.1% of the tested compounds scored in any of these assays.

SMILES	GRIN3A LBD mod	CRFBP-R2 agonist	ANO1 activ	CRFR2-BP antag	MPTP block	TMEM16A inh	TMEM16A reconf	TMEM16A Ca cntr	YFP-HEK293 quench	ClC-1 rat inh
COC(=O)c1cc(-c2ccc(S(=O)(=O)N3CCCC3)cc2)c(C(F)(F)F)s1	1	4	i	39	8	25*	i	i	-1.2	-18
CCOC(=O)c1ccccc1NC(=O)c1nc2nccc(C)n2n1	-3	3	i	9	0	25*	i	i	-0.9	2
COc1ccc(N2C(=O)C3CCCN3C2c2cccc(OC)c2OC)cc1 (configuration not stated)	1	-1	i	1	-2	25*	i	i	-0.9	-6
Cc1cccc2sc(NNC(=O)c3ccc(S(=O)(=O)N4CC(C)CC(C)C4)cc3)nc12 (configuration not stated)	5	2	i	0	28	25*	26%*	i	-0.97	-9
Cc1c(Br)c([N+](=O)[O-])nn1CC(=O)NC1CCCCCC1	0	-2	i	4	1	i	/	/	/	/
Cc1ccc(S(=O)(=O)N2CCN(CC(=O)Nc3ccc(N4CCOCC4)cc3)CC2)cc1C	-2	-1	i	-10	0	i	/	/	/	/
O=C(COc1ccc(Nc2ccccc2)cc1)Nc1ccncc1	5	3	i	-14	26	100*	18%*	i	-0.93	-15
CN(CCCNC(=O)C1CCC(CNS(=O)(=O)c2ccccc2)CC1)Cc1ccccc1 (configuration not stated)	3	0	i	-6	3	i	/	/	/	/
O=C(Nc1cc([N+](=O)[O-])ccc1C(=O)NCCN1CCOCC1)c1ccccc1	-1	1	i	-7	-1	i	/	/	/	/
CC(C)(C)c1ccc(C(=O)Nc2cccc3ncccc23)cc1	0	15	i	-14	1	i	30%*	i	-1.4	-14
COc1ccc(S(=O)(=O)N2CCOCC2)cc1NC(=O)c1ccncc1	3	-2	i	3	-2	/	/	/	/	/
O=C(NCc1ccncc1)C(=O)Nc1nc(C23CC4CC(CC(C4)C2)C3)cs1	-12	1	i	-18	21	100*	18%*	i	-1.1	-19
CCCOC(=O)c1ccc(NC(=O)CSC2=Nc3ccccc3C3CC=NN23)cc1 (configuration not stated)	7	3	i	-35	14	100*	i	i	-1	-8
Cc1ccc2oc(C(=O)N3CCC(O)(c4cccc(C(F)(F)F)c4)CC3)c(C)c2c1	-8	0	i	-37	0	i	/	/	/	/
CC(=O)N1c2ccc(S(=O)(=O)N(C)CC(=O)Nc3ccccc3C)cc2CC1C (configuration not stated)	2	-2	i	23	0	i	/	/	/	/
O=C(NCCN1CCC(n2c(=O)[nH]c3ccccc32)CC1)c1ccc(Cl)cc1Cl	/	/	/	/	0	/	/	/	/	/
Cc1ccc(C(=O)CCC(=O)OCC(=O)NNC(=O)c2ccc([N+](=O)[O-])cc2)cc1	1	-1	i	-4	3	/	/	/	/	/
Cc1cc(C)n2nc(SCc3ncc(-c4ccccc4)o3)nc2n1	0	0	i	-8	1	100*	i	i	-0.99	-4
Fc1ccc(NC(=S)NCc2ccc3c(c2)OCO3)cc1	-8	1	i	-1	11	i	/	/	/	/
COc1ccc(NS(=O)(=O)c2ccc(OC)c(N(C)S(=O)(=O)c3ccc(Cl)cc3)c2)cc1	-5	1	i	-23	14	100*	i	i	-1.1	-18
CCOC(=O)c1c(NC(=O)CSc2nnc(Cc3ccccc3)o2)sc(C)c1C	-1	-1	i	-3	-8	100*	i	i	-1.2	0
Nc1nn(S(=O)(=O)c2cccc3nsnc23)cc1-c1ccc(Br)cc1	-1	1	i	2	1	25*	i	i	-1	2
COc1ccc(N2CC(NC(=O)c3ccc4ccccc4c3)CC2=O)cc1OC (configuration not stated)	-1	1	i	12	-1	i	/	/	/	/
O=C(C1CCCCN1S(=O)(=O)c1ccccc1)N1CCN(Cc2ccccc2)CC1 (configuration not stated)	-24	0	i	-3	0	25*	i	i	-1.1	-4
CC(Oc1ccc(Cl)cc1Cl)c1nc(-c2ccc(NC(=O)c3cccnc3)cc2)no1 (configuration not stated)	12*	2	i	-1	2	25*	i	i	-0.97	-15
SMILES	GRIN3A LBD mod	CRFBP-R2 agonist	ANO1 activ	CRFR2-BP antag	MPTP block	TMEM16A inh	TMEM16A reconf	TMEM16A Ca cntr	YFP-HEK293 quench	ClC-1 rat inh
O=C(CCC1CCCCC1)Nc1ccccc1-c1ccccc1	1	0	i	-11	2	100*	26%*	i	-0.79	-5
C=CCn1c(SCC(=O)NC2CC2)nnc1C1CC1	2	0	i	6	0	i	/	/	/	/
O=C(NC(=S)NNC(=O)c1cccs1)c1ccccc1	-29	27	i	-7	-1	i	/	/	/	/
OCC1OC(c2ccc(O)cc2O)C(O)C1O (configuration not stated)	/	/	/	/	-2	/	/	/	/	/
Cc1ccc(C)c(OCCC(=O)OCC(=O)Nc2ccc(C)c(S(=O)(=O)N3CCCCC3)c2)c1	2	10	i	0	4	25*	i	i	-1.1	-14
CCc1nc2ccc(C(=O)NCc3ccc(OC)cc3)cn2c1N(CC)CCN(C)C	/	/	/	/	0	/	/	/	/	/
CC(Oc1ccccc1)C(=O)Nc1nnc(S(=O)(=O)Nc2ccccc2)s1 (configuration not stated)	-11	0	i	18	5	100*	i	i	-0.83	-10
Nc1c(C(=O)N/N=C/c2cccnc2)oc2nc(-c3ccccc3)cc(-c3ccco3)c12	1	8	i	-13	1	i	i	i	-1.1	1
O=C(NCC1(N2CCOCC2)CCCCC1)c1ccc(Cl)c(S(=O)(=O)NCc2ccco2)c1	0	2	i	-5	1	100*	i	i	-1	-7
COc1ccccc1C(C#N)c1cccc(Cl)n1 (configuration not stated)	0	-2	i	9	0	i	/	/	/	/
